FBPA coupling cs: coupling enzyme interference in Giardia aldolase counter-screen. 290,000 tested, 0.67% active. activity change, negative = inhibition, % at 58.2 µM, hits read low. AID 2472. coupling enzyme system counterscreen, AmpLite Red fluorescence; in the data active means activity change below about -30%
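Compounds tested against the coupling enzymes alone at 57.5 uM final; readout was AmpLite Red fluorescence (525/598 nm) after 20 min at RT.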
NPSR antag: antagonists of human neuropeptide S receptor cAMP signaling; CHO-NPSR cells, cAMP TR-FRET, antagonist mode; Potency, µM (series often up to 38.3 µM), inactives show at the highest dose activity change, negative = inhibition, usual class: inhibitors; Q6W5P4; 220,000 tested, 1% active; further: potency means the concentration at half of the fitted maximal effect; nearly all actives have a fitted effect of over 50% in size
JMJD2E inh: blocks human JMJD2E demethylase activity. B2RXH2. JMJD2E catalytic domain, FDH-coupled NADH fluorescence (FDH is formaldehyde dehydrogenase). Potency, µM (doses to about 57.1 µM), without a hit: at the top dose activity change, negative = inhibition, usual class: inhibitors. 230,000 tested, 1.6% active. AID 2147; active means well fitted inhibition curve with a large enough effect, not every such curve was filed as active; inconclusive means small, poorly fitted or top-dose-only effect, or another doubt; inactive means no such curve, though single readings can be large or run the other way;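 further: potency means the concentration at half of the fitted maximal effect; 0% = wells with enzyme and -100% = buffer wells without enzyme; nearly all actives have a fitted effect of over 50% in size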
Target sequence (B2RXH2 1-337 limits assumed): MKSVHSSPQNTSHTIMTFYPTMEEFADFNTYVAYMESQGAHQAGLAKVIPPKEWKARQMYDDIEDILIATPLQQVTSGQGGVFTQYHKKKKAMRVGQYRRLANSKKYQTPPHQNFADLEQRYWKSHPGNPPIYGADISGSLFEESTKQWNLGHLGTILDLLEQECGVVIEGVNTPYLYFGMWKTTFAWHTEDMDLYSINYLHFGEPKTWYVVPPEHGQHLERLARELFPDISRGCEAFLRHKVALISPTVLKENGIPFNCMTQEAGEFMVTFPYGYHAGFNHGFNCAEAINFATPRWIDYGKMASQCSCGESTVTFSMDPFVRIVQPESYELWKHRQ
Sfp inh: blocks B. subtilis Sfp PPTase activity. Biochemical Sfp PPTase activity, qHTS. Q9F4F7. Potency, µM, without a hit: largest response in the series, negative = inhibition, usual class: inhibitors. 310,000 tested, 3.5% active;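 further: the enzyme is Sfp with the accession as filed and its product quenches rhodamine fluorescence; potency means the concentration at half of the fitted maximal effect; 0% = enzyme reaction without inhibitor and -100% = no enzyme wells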
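Step 1, compound plus 15 nM Sfp-PPTase, 15 min, room temperature. Step 2, add rhodamine-CoA (5 uM) and BHQ-2-YbbR (12.5 uM). Step 3, read 525/598 nm fluorescence at 0 and 30 min.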
GoLoco inh red: RGS12 GoLoco-Gai1 interaction inhibition. P63096. Gai1:RGS12 GoLoco peptide FP, rhodamine, 10 min. Potency, µM (top dose mostly 61.6 µM), for the others: at the top dose activity, negative = inhibition, usual class: inhibitors. 230,000 tested, 0.44% active. AID 880; active means well fitted inhibition curve with a large enough effect, not every such curve was filed as active; inactive means no such curve, though single readings can be large or run the other way; further: potency means the concentration at half of the fitted maximal effect; nearly all actives have a fitted effect of over 30% in size
Target sequence (P63096 whole entry, looked up): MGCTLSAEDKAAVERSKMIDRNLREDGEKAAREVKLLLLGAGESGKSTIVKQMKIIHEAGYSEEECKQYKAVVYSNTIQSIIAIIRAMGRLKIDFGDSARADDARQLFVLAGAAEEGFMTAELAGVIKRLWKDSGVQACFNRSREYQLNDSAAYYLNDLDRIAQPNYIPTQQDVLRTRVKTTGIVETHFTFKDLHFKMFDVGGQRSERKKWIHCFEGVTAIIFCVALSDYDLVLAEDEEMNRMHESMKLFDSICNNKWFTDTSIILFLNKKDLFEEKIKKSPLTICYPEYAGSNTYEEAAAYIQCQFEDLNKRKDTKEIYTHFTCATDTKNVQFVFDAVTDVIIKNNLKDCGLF
ALDH1A1 inh: ALDH1A1 (human) enzyme inhibition. P00352. Purified ALDH1A1, NADH fluorescence, propionaldehyde substrate. Potency, µM (titrated, usually from 75.3 µM), for the others: at the top dose activity, negative = inhibition, most hits filed as inhibitors. 220,000 tested, 7.3% active. AID 1030; active means well fitted inhibition curve with a large enough effect, not every such curve was filed as active; inconclusive means small, poorly fitted or top-dose-only effect, or another doubt; inactive means no such curve, though single readings can be large or run the other way;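 further: potency means the concentration at half of the fitted maximal effect; plate controls were no enzyme wells and a reference inhibitor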
An asterisk follows results filed as active; ? = inconclusive; . = no result shown; ! = not confirmed by another sample; [ ] = remark or other dose. A selection: hits, their analogues and other compounds. The true share with any hit is near 8.5%. Unless noted, the call rests on the fitted dose curve; in most records, active means well fitted curve in the direction sought with a large enough effect; inconclusive means small, poorly fitted or top-dose-only effect, or another doubt; inactive means no such curve, though single readings can be large; an effect the other way counts as inactive or inconclusive. Unless noted, on the % scale 0 is the no-effect control and ±100 the full control effect.

SMILES	FBPA coupling cs	NPSR antag	JMJD2E inh	Sfp inh	GoLoco inh red	ALDH1A1 inh
O=C(N/N=C/c1ccc(N2CCOCC2)o1)c1cccc(C(F)(F)F)c1	-6	?	-21%	3.5µM*	-32%	?
CC[C@H](C)[C@H](NC(=O)[C@@H]1CCCN1C(=O)[C@H](Cc1cnc[nH]1)NC(=O)[C@@H](NC(=O)[C@H](Cc1ccc(O)cc1)NC(=O)[C@@H](NC(=O)[C@H](CCCN=C(N)N)NC(=O)CNC)C(C)C)[C@@H](C)CC)C(=O)O	1	.	.	24%	.	.
CCCCCn1ccc(=N)cc1	-9	0%[46.1 µM]	-12%	11%	13µM*	?
CC(C)OC(=O)CSc1nnc(Cc2ccccc2)n1Cc1ccco1	-1	1%[46.1 µM]	8%	22µM*	12%	?
CN(C)S(=O)(=O)n1cc(/C=C(\NC(=O)c2ccccc2Cl)C(=O)N2CCOCC2)c2ccccc21	5	.	.	19%	.	.
O=C(Nc1nncs1)C1CC(=O)N(CCc2ccc(F)cc2)C1 (stereo unspecified)	1	.	.	-1%	.	.
COc1cc([C@@H]2c3cc4c(cc3[C@@H](O[C@@H]3O[C@H]5CO[C@@H](C)O[C@@H]5[C@@H](O)[C@H]3O)[C@@H]3COC(=O)[C@@H]23)OCO4)cc(OC)c1O	-49*	.	1%	89µM*	28µM*	-1%
CCOC(=O)C1=C(C)NC(C)=C(C(=O)OCC)C1c1cccs1	0	1%	-2%	1%	-14%	2%
CC(C)=NNc1cc([N+](=O)[O-])cc2c1C(=O)N(C)S2=O (stereo unspecified)	-2	3%	-17%	16µM*	-7%	-4%
CCOC(=O)C1=C(C)N=C2c3ccccc3C(=O)C2C1c1ccc(Cl)cc1 (stereo unspecified)	-6	?	2%	20%	27%	-9%
CN(C)c1ccc(CNc2ncc(Br)cc2Br)cc1	1	-16%[46.1 µM]	-3%	-7%	-1%	3.2µM*
Cc1ccc(N=Cc2cc(C)n(C3CCCC3)c2C)cc1	.	-11%[46.1 µM]	6%	2%	-1%	8.9µM*
c1ccc(-c2noc(CSc3nnnn3-c3ccccc3)n2)cc1	-4	4%[46.1 µM]	5%	12%	56%	11µM*
Cc1ccc(CNC(=O)c2cn(C)c(=O)c3c2c2ccccc2n3C)o1	-4	-17%[46.1 µM]	?	22µM*	-17%	?
COCCSc1ccccc1C(=O)NCCc1ccccc1	0	-3%	6%	56µM*	-11%	?
CC(=O)Nc1ccc2oc(C)nc2c1	0	15%	-2%	10%	-5%	-5%
Cc1c(Cl)ccc2c1NC(=O)C21NC(CCC(N)=O)[C@H]2C(=O)N(c3ccc(Cl)cc3)C(=O)[C@H]21 (stereo partly specified)	-4	-4%[46.1 µM]	0%	-15%	19%	8.9µM*
CCOc1c(Br)cc(/C=C2/SC(=O)N(CC(=O)N3CCCC3)C2=O)cc1OC	-2	-8%[46.1 µM]	0%	10%	0%	2%
O=C(NCCCn1ccnc1)C(Cc1ccccc1)N1C(=O)c2ccccc2C1=O (stereo unspecified)	0	3%[7.67 µM]	-10%	56µM*	0%	?
Cc1cc(N=Cc2c(O)ccc3ccccc23)no1	-43*	11%[46.1 µM]	-20%	-13%	.	?
CN[C@@H]1[C@H](O[C@@H]2O[C@H](C)[C@@](O)(CO)[C@H]2O[C@H]2[C@H](O)[C@H](O)[C@H](N=C(N)N)[C@@H](O)[C@@H]2N=C(N)N)O[C@@H](CO)[C@H](O)[C@H]1O	0	.	.	0%	-7%	10µM*
COc1ccc(N2C(=S)NC3CS(=O)(=O)CC32)cc1 (stereo unspecified)	0	-25%	22%	-10%	-6%	9%
COC(=O)CCCn1c(C)cc(C(=O)CCl)c1C	0	3%	-5%	24%	5%	0.5µM*
N=c1c2c(-c3ccccc3)c(-c3ccccc3)n(Cc3ccco3)c2ncn1Cc1ccco1	4	10µM*	3%	35µM*	-1%	-1%
Cc1ccccc1NS(=O)(=O)c1nnc(NC(=O)c2ccccc2C)s1	6	.	.	8%	.	.
SMILES	FBPA coupling cs	NPSR antag	JMJD2E inh	Sfp inh	GoLoco inh red	ALDH1A1 inh
O=C(C1=C[C@@H]2[C@H]3C(=O)N(c4ccccc4)C(=O)[C@H]3[C@@H](C(=O)c3ccc(Cl)cc3)N2C=C1)c1ccccc1	-16	0%	-7%	-9%	80%	20µM*
CCOc1ccc(NC(=O)CC2C(=O)N(C)C(=S)N2Cc2ccco2)cc1 (stereo unspecified)	0	5%[46.1 µM]	1%	2%	3%	?
COc1ccc(NC(=S)NCCCN2CCCC2)cc1Cl	1	-3%	5%	20µM*	-4%	-5%
CCOc1cc(N2CCOCC2)c(OCC)cc1NC(=O)c1ccc(C)cc1	-31*	-28%	?	12%	-13%	?
O=C1c2cccc3cccc(c23)C(=O)N1CC1CCCO1 (stereo unspecified)	-1	-10%	?	-5%	2%	?
CCOC(=O)c1c(CSc2ccccc2)n(C)c2cc(Br)c(OC)c(O)c12	0	.	.	13%	.	.
Cn1cnc(S(=O)(=O)Nc2ccccc2N2CCOCC2)c1	-1	-10%	-2%	-3%	-6%	6%
COc1cc(NC(=O)Cc2ccccc2)ccc1NC(=O)c1ccccc1	2	.	.	8%	.	.
O=C(c1ccc(Cc2nc3ccccc3[nH]2)cc1)N1CCCCC1	.	.	.	.	.	-7%
COc1ccc(CNC(=O)N2CCc3ccccc3C2)cc1Cl	0	.	.	-6%	.	.
O=c1[nH]c(=O)n(Cc2ccccc2)c2nc(-c3ccco3)cc(C(F)(F)F)c12	3	?	?	-7%	17%	?
CCN(CC)S(=O)(=O)c1ccc(C(=O)NCc2n[nH]c(=S)n2Cc2ccccc2)cc1	6	-11%[46.1 µM]	-18%	-14%	5%	2.5µM*
Cc1ccc(C)c(Oc2nnnn2-c2ccccc2)c1	3	-15%[46.1 µM]	4%	-1%	10%	-16%
Cc1nnc(SCC2=C(C(=O)O)N3C(=O)C(NC(=O)Cn4nc(C(F)F)c(Cl)c4C)C3SC2)s1 (stereo unspecified)	0	19%	-20%	-12%	-9%	?
Cc1ccc(-c2ccc(/C=N/N3C(=O)C4C5C=CC(CC5)C4C3=O)o2)c([N+](=O)[O-])c1 (stereo unspecified)	-5	-17%[46.1 µM]	-11%	4%	-9%	0.89µM*
COC(=O)c1ccc(NC(=O)C2C3C=CC(C3)C2C(=O)O)cc1 (stereo unspecified)	0	.	.	-2%	.	.
CC1Sc2ccc(S(=O)(=O)CCC(=O)N3CCCC3)cc2NC1=O (stereo unspecified)	-1	.	.	18%	.	.
O=c1oc2ccccc2c(N2CCCC2)c1CN1CCCC1	3	-11%[46.1 µM]	-9%	3%	2%	14µM*
CCOc1ccc(CC(=O)NNC(=S)NC)cc1Br	0	2%[7.67 µM]	9%	9%	-12%	.
COc1ccc(C(CNC(=O)COc2ccc(Cl)cc2C)N2CCCCC2)cc1 (stereo unspecified)	.	.	.	8%	.	.
Cc1csc(SCC(=O)Nc2cc(S(=O)(=O)N3CCCC3)ccc2Cl)n1	2	-11%[46.1 µM]	-5%	5%	8%	1.3µM*
COc1ccccc1C1CCN(C(=O)c2cccs2)CC1	5	17%	2%	-2%	2%	.
O=C(NC1CCCCC1)c1ccc(NS(=O)(=O)c2cccc3cccnc23)cc1	4	33%	-7%	5%	99%	7.9µM*

Screens as filed in PubChem.
